In PubChem BioAssay (NCI):
About 83,000 compounds went through this panel and 20% of them were active in at least one assay; those are over-represented in the sample as a whole.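 Values shown are percent growth following 48 h exposure of cells in 96-well plates to a single concentration of compound; below 10 was considered active.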 A number with no mark means an inactive call. Calls of active or inactive are those of the source.

What follows are compounds tested on MDA-MB-435 melanoma (assay: NCI-60 one-dose screen, 48 h (100 = growth as untreated, 0 = no growth, -100 = all killed)). Conditions: 10 µM unless noted.

| SMILES | growth |
| --- | --- |
| O=C(CC12CC3CC(CC(C3)C1)C2)NCCOCCOCCNC(=O)c1cc2c(o1)C(=O)c1ccccc1C2=O | -97.7% (active) |
| CCN(CC)CCCNC(=O)c1ccc(N)cc1 | 108% |
| CCCCCCCCc1cc[n+](CC(=O)c2ccc(Br)cc2)cc1 | -15.1% (active) |
| CC/C=C/[C@@H]1C=C[C@@H]2CCC[C@H]2[C@@H]1CC[C@H](O)[C@H](C)N | -89.3% (active) |
| N#Cc1c(NC(=O)c2ccc(Br)cc2)sc2c1CCCC2 | -22.8% (active) |
| O=[N+]([O-])c1ccc2[nH]cc(-c3c4ccsc4cc4[nH]c5ccc([N+](=O)[O-])cc5c34)c2c1 | -27.6% (active) |
| Cc1nc(Nc2ccc(N)cc2)c2ccccc2n1 | 64.6% |
| CCCCN(Cc1ccc(C(=O)NO)cc1)C(=O)Nc1ccc(OCCCCCCCCCn2cc(CCCCC(=O)N[C@H](C(=O)N3C[C@H](O)C[C@H]3C(=O)NCc3ccc(-c4scnc4C)cc3)C(C)(C)C)nn2)cc1 | 34.8% |
| COc1ccc(OC)c(/C=C2\COc3ccc(O)cc3C2=O)c1 | 29.1% |
| CCOC(=O)C1=C(C)NC(SCc2nnc(-c3ccc(Cl)cc3)o2)=NC1c1ccc(Cl)cc1Cl (stereo not drawn) | 69% |
| O[C@H]1CO[C@H]2[C@@H]1OC[C@@H]2Oc1ccc(Nc2ccnc(Nc3ccc(O[C@H]4CO[C@H]5[C@@H]4OC[C@@H]5O)c(Cl)c3)n2)cc1Cl | 22.7% |
| COc1ccc(-n2nnc(C(=O)NCCc3c[nH]c4ccc(F)cc34)c2C)cc1 | 101% |
| CC(=O)Nc1ccc2c(c1)Cc1c(F)cccc1-2 | 107% |
